Drawing on PubChem BioAssay (NCATS), this text covers Potency and outcome for seven molecules.

Where “and” joins values, the source holds several entries; their conditions need not be identical. Equal entries are not always repeated. Records with an inconclusive call do not appear. A structure can be active in one record and inactive in another. Calls of active or inactive are those of the source. Unless noted, calls follow the shape of the dose curve; as a rule, active = well fitted curve in the direction sought with a large enough effect; inconclusive = small, poorly fitted or top-dose-only effect, or another doubt; inactive = no such curve, though single readings can be large; an effect the other way counts as inactive or inconclusive.

Assay [1] concerns the target Atrial natriuretic peptide receptor 1 (Homo sapiens) (UniProt P16066). Put plainly: Natriuretic polypeptide receptor (hNpr1) antagonism - Pilot screen (AID 1347049; calls by dose curve;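 also: agonist-evoked cGMP luminescence read 20 min after hNppA addition; series mostly up to about 58 µM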). The method, boiled down: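 cGMP-sensor HEK293/hNpr1 cells, 1500/well, plated overnight at 37C. 2% GloSensor reagent, 2 h RT. Compound (23 nL pin transfer) 30 min RT, baseline luminescence pre-read. 0.1 nM hNppA, 20 min RT, post-read.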

The target in assay [2] is Atrial natriuretic peptide receptor 2 (Homo sapiens) (UniProt P20594). Put plainly: Natriuretic polypeptide receptor (hNpr2) antagonism - Pilot subtype selectivity assay (AID 1347050; calls by dose curve). A digest of the protocol: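 Luminescence from a genetically encoded cGMP luciferase biosensor in hNpr2-expressing HEK293 cells is read before and 20 min after adding 1 nM hNppC. Test compounds, in interplate 1:5 titrations, are added 30-50 min ahead of the agonist.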

Assay [3] is described as follows: NS1 protein of Zika virus - qHTS assay to identify small molecule inhibitors in human HEK 293 cells (AID 1347053). Also: nearly all actives have a fitted effect of over 55% in size. Also: potency is read from the fitted curve at half-maximal effect. The method, boiled down:
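Read-out is a two-antibody TR-FRET for ZIKV NS1, normalized between uninfected cells and infected cells. Compound added 1 h before MR766 infection at MOI 0.5; human HEK 293 cells incubated 24 h, 37 C.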

The target of assay [4] is T1, Tyrosine-protein phosphatase non-receptor type substrate 1 (Homo sapiens) + Leukocyte surface antigen CD47 (Homo sapiens) (UniProt P78324+Q08722). Put plainly: CD47-SIRPalpha protein protein interaction - LANCE assay qHTS validation (AID 1347057; active = well fitted curve in the direction sought with a large enough effect in the signal ratio, with a control signal flat, not every such curve was filed as active; the % refers to the signal ratio; also: series mostly up to about 38 µM). The method, boiled down: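 Inhibition of soluble CD47/SIRPalpha ectodomain association by titrated compounds, measured as 665/615 nm time-resolved FRET ratio after sequential 30 min room-temperature incubations.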
Background: In TR-FRET formats the signal depends on donor and acceptor labels being close together.

Assay [5] has as its target T1, Tyrosine-protein phosphatase non-receptor type substrate 1 (Homo sapiens) + Leukocyte surface antigen CD47 (Homo sapiens). Put plainly: CD47-SIRPalpha protein protein interaction - HTRF assay qHTS validation (AID 1347058; active = well fitted curve in the direction sought with a large enough effect in the signal ratio, not every such curve was filed as active; the % refers to the signal ratio; also: series mostly up to about 38 µM). The method, boiled down:
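Soluble extracellular domains (6His-CD47, Avi-tag-biotinylated SIRPalpha) in PBS pH 7.4 with 0.05% IGEPAL CA-630. Compounds were preincubated 30 min at RT with CD47 and anti-His-Eu, then SIRPalpha and SAV-XL665 were added. TR-FRET 665/615 ratio.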

For assay [6] the target is unchanged. Put plainly: CD47-SIRPalpha protein protein interaction - Alpha assay qHTS validation (AID 1347059). A digest of the protocol:
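SIRPalpha-biotin 25 nM + cpd, 30 min RT, dark; add CD47-His 12.5 nM, 30 min; add Ni-NTA/SAV beads 10 ug/mL, 30 min; AlphaScreen. Buffer PBS pH 7.4 + 0.05% IGEPAL CA-630. Non-biotinylated SIRPalpha as control inhibitor.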

The target of assay [7] is Parathyroid hormone/parathyroid hormone-related peptide receptor (Homo sapiens) (UniProt Q03431). Put plainly: qHTS for PTHR1 Agonists: Optimization Screen against the NCGC LOPAC library (AID 1347079).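 Also: GloSensor cAMP luminescence in HEK-293 GP2 cells expressing human PTHR1 with IBMX.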 The method, boiled down: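 HEK-293 GP2 cells, PTHR1 + GloSensor cAMP; 3000 cells/well, o/n. Luciferin + IBMX 0.5mM each (stock), 1 hr 37C. Cpd titration, 1 hr 37C. Lum after 15 min RT. Ctrl M-PTH(1-15) top 10uM.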
(In general: qHTS replaces the single test concentration by a dilution series.)

Assay [8] is described as follows: qHTS of pediatric cancer cell lines to identify multiple opportunities for drug repurposing: Primary screen for SJ-GBM2 cells (AID 1347091). Also: potency is read from the fitted curve at half-maximal effect. A digest of the protocol: (§1)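 Viability measured as metabolically active cells via CellTiter-Glo luminescence following 48 hours of compound exposure, 11-point dilutions in confirmatory testing. 500-1,000 cells/well plated 5 hours before dosing; controls were DMSO and 2.3 µM bortezomib.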

Assay [9] in a line: qHTS of pediatric cancer cell lines to identify multiple opportunities for drug repurposing: Primary screen for A673 cells (AID 1347092). Also: nearly all actives have a fitted effect of over 45% in size. Also: potency is read from the fitted curve at half-maximal effect. The method, boiled down:
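Cells are plated, rested 5 h, dosed by pintool, incubated 48 h, then lysed with CellTiter-Glo and read by luminescence. DMSO is the neutral control; bortezomib at 2.3 uM final is the positive control.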

Assay [10] in a line: qHTS of pediatric cancer cell lines to identify multiple opportunities for drug repurposing: Primary screen for BT-37 cells (AID 1347094). Also: potency is read from the fitted curve at half-maximal effect. A digest of the protocol: (§2)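 Following a 5-hour attachment period, cells at 500-1,000/well received compounds and were cultured for 48 hours. CellTiter-Glo was added and luminescence read to estimate viable, metabolically active cells.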
The nature of assay [11]: qHTS of pediatric cancer cell lines to identify multiple opportunities for drug repurposing: Primary screen for NB-EBc1 cells (AID 1347095). Also: potency is read from the fitted curve at half-maximal effect. The method, boiled down: as §2
A short description of assay [12]: qHTS of pediatric cancer cell lines to identify multiple opportunities for drug repurposing: Primary screen for U-2 OS cells (AID 1347096). Also: nearly all actives have a fitted effect of over 50% in size. The method, boiled down: (§3)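 Viability after 48 h compound treatment at 37C, 500-1,000 cells/well, read as ATP luminescence with CellTiter-Glo. Primary screens used 11-point (MIPE, 0.78 nM-46 µM) or 8-point (NPC, 0.59 nM-46 µM) final concentrations; follow-up screens used 11-point dilutions.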

A short description of assay [13]: qHTS of pediatric cancer cell lines to identify multiple opportunities for drug repurposing: Primary screen for Saos-2 cells (AID 1347097). Also: nearly all actives have a fitted effect of over 40% in size. The method, boiled down:
as §2

Assay [14] can be described thus: qHTS of pediatric cancer cell lines to identify multiple opportunities for drug repurposing: Primary screen for SK-N-SH cells (AID 1347098). Also: nearly all actives have a fitted effect of over 65% in size. Also: potency is read from the fitted curve at half-maximal effect. A digest of the protocol: (§4)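 Cells (500-1,000/well) rested 5 h, then received compounds for 48 h; metabolically active cells were measured by CellTiter-Glo luminescence. Final concentrations spanned up to 46 µM (MIPE, 11-point) or 0.59 nM-46 µM (NPC, 8-point) in primary screens, 11-point in follow-ups.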

Assay [15] in a line: qHTS of pediatric cancer cell lines to identify multiple opportunities for drug repurposing: Primary screen for LAN-5 cells (AID 1347100). Also: potency is read from the fitted curve at half-maximal effect. The method, boiled down:
as §3

Assay [16] is described as follows: qHTS of pediatric cancer cell lines to identify multiple opportunities for drug repurposing: Primary screen for BT-12 cells (AID 1347101). Also: nearly all actives have a fitted effect of over 25% in size. Also: potency is read from the fitted curve at half-maximal effect. The method, boiled down: as §4
Assay [17] can be described thus: qHTS of pediatric cancer cell lines to identify multiple opportunities for drug repurposing: Primary screen for TC32 cells (AID 1347089). Also: nearly all actives have a fitted effect of over 60% in size. Also: potency is read from the fitted curve at half-maximal effect. A digest of the protocol: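 Measured quantity: luminescence from CellTiter-Glo, reflecting metabolically active TC32 cells following 48 h of compound. Curves came straight from multi-point titrations, with 8 or 11 points in primary and 11 in confirmatory screening.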

Assay [18] is described as follows: qHTS of pediatric cancer cell lines to identify multiple opportunities for drug repurposing: Primary screen for DAOY cells (AID 1347090). Also: nearly all actives have a fitted effect of over 55% in size. Also: potency is read from the fitted curve at half-maximal effect. A digest of the protocol: as §1
Assay [19] in a line: qHTS of pediatric cancer cell lines to identify multiple opportunities for drug repurposing: Primary screen for SK-N-MC cells (AID 1347093). Also: potency is read from the fitted curve at half-maximal effect. The method, boiled down:
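Metabolically active cells were quantified by ATP-dependent luminescence (CellTiter-Glo, 15 min at room temperature) following 48 h treatment. Cells had been plated at 500-1,000 per well and settled for 5 h beforehand.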

Assay [20] in a line: qHTS of pediatric cancer cell lines to identify multiple opportunities for drug repurposing: Primary screen for NB1643 cells (AID 1347099). Also: nearly all actives have a fitted effect of over 50% in size. The method, boiled down:
as §2

Atrial natriuretic peptide receptor 1 (Homo sapiens), sequence (P16066 whole entry, looked up): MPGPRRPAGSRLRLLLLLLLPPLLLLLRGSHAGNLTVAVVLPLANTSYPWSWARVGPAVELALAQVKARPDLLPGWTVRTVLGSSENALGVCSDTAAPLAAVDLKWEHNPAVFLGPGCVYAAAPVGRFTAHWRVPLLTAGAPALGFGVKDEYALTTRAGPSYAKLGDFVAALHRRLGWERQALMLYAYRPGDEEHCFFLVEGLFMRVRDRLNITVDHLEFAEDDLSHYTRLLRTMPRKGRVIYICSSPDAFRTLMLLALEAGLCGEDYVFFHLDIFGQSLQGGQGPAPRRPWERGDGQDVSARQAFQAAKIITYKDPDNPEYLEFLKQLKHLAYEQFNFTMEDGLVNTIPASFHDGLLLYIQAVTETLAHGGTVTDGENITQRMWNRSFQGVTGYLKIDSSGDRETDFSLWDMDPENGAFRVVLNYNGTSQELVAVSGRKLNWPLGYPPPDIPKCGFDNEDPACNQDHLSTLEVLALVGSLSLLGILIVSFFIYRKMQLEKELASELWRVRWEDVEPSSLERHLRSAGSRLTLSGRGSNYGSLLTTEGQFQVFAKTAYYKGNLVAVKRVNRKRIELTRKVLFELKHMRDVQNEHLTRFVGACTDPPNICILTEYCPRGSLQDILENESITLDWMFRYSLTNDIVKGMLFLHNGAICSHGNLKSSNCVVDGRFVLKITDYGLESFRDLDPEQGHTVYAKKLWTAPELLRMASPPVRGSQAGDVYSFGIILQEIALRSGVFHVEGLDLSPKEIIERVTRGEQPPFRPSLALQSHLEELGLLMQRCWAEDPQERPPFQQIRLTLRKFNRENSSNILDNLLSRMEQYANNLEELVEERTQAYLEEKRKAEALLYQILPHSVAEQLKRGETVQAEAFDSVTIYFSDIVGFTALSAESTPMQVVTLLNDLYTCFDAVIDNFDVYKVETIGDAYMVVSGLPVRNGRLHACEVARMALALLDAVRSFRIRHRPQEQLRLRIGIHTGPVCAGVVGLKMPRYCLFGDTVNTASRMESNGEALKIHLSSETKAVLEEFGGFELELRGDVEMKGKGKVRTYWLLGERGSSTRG
Atrial natriuretic peptide receptor 2 (Homo sapiens), sequence (P20594 whole entry, looked up): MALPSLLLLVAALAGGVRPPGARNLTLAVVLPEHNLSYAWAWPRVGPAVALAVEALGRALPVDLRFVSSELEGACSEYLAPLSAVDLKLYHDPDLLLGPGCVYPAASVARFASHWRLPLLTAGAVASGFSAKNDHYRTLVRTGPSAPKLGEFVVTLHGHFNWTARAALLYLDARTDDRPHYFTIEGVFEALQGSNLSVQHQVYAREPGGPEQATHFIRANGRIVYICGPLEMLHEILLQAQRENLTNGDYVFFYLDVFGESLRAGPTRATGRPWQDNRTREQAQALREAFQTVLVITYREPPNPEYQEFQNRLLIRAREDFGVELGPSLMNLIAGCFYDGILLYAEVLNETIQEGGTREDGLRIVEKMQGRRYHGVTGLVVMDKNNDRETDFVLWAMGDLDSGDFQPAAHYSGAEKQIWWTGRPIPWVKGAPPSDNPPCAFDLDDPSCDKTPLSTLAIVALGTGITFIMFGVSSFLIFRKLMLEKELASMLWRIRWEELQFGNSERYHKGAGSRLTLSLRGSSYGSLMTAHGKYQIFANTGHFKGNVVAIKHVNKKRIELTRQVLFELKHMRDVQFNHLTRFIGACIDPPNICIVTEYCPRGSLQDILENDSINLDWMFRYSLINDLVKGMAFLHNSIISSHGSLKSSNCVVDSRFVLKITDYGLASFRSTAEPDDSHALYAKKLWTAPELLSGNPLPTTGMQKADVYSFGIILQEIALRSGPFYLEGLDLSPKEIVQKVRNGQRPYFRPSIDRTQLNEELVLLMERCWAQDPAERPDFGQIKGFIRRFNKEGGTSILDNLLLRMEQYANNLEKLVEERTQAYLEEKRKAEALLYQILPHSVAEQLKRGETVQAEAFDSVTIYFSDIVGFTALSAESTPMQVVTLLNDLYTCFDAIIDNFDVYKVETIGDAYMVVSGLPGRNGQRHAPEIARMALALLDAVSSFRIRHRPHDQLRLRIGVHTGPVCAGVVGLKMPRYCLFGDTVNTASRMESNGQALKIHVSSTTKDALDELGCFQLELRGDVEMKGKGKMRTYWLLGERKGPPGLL
Parathyroid hormone/parathyroid hormone-related peptide receptor (Homo sapiens), sequence (Q03431 whole entry, looked up): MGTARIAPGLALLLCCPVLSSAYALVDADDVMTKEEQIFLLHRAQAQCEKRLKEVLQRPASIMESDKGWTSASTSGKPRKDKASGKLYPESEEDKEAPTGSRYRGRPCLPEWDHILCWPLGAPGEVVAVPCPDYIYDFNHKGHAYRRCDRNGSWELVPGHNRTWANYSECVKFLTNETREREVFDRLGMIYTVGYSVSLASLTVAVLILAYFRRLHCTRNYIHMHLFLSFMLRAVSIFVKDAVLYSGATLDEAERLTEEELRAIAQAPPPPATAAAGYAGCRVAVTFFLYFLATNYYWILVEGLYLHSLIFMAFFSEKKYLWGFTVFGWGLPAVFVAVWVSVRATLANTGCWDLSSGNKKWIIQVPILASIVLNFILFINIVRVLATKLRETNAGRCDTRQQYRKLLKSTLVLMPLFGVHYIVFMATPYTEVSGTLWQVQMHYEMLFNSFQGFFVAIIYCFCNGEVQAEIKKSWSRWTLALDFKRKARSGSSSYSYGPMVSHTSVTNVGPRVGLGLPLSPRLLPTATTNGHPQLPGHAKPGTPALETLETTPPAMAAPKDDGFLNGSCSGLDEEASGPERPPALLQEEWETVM
T1 sequence (P78324 whole entry, looked up, the tested form may be a part): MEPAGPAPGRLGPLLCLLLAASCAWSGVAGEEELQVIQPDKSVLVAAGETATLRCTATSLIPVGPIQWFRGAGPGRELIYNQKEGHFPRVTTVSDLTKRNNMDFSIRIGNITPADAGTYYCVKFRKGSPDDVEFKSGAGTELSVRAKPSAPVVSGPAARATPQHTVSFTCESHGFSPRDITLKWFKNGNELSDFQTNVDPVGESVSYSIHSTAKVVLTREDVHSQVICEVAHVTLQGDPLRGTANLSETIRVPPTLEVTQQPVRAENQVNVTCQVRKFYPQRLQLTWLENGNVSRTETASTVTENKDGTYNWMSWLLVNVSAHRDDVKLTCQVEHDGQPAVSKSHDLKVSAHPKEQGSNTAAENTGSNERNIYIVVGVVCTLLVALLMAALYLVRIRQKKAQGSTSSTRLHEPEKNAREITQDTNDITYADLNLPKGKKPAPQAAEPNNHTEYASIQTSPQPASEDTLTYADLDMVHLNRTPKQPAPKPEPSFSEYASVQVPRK
T1 sequence (Q08722 whole entry, looked up, the tested form may be a part): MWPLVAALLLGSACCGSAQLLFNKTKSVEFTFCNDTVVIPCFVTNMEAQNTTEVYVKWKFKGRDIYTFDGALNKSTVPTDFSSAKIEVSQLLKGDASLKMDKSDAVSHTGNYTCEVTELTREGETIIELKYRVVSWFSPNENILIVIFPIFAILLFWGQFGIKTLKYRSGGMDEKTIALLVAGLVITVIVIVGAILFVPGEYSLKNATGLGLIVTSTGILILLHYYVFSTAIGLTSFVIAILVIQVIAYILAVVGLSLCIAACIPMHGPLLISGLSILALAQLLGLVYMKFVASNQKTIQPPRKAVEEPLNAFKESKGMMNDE

Take `CN(C)CCOC(c1ccccc1)c1ccccc1`: the Potency entry in [1], in [2], in assay [3], in assay [7], in assay [8] and in assay [9] was “inactive” throughout. For the same molecule, the Potency result in assay [10], in assay [11], in [12], in [13], in assay [14] and in assay [15] was “inactive” throughout. In addition, the Potency entry in [16] is “inactive”. Moreover, the outcome in assay [4], in assay [5] and in assay [6] was inactive.
Turning to `CN(Cc1cnc2nc(N)nc(N)c2n1)c1ccc(C(=O)N[C@@H](CCC(=O)O)C(=O)O)cc1`, the Potency result in [1], in [2], in assay [3], in assay [6], in assay [7] and in assay [12] was “inactive” each time. Also, the Potency result in assay [13] and in assay [14] was “inactive” each time. For the same molecule, in [4], the result was inactive. Besides, the Potency in assay [17] is 0.0066 µM (active); in assay [18], 0.0266 µM (active); in assay [8], 47.3 nM (active) and 41.8 nM (active); in assay [9], 4.2 nM (active) and 59 nM (active); in [19], 0.003 µM (active); in assay [10] it was 9.8 nM (active) and 48.5 nM (active). Also, the Potency was 106 nM (active) and 187 nM (active) in [11]; 0.0526 µM (active) in [15]; 0.0062 µM (active) in [16].
For the molecule `NC(=O)OCC(COC(N)=O)c1ccccc1`, the Potency result in [1], in assay [2], in assay [3], in assay [6], in assay [7] and in [8] was “inactive” in each case. In addition, the Potency entry in [9], in assay [19], in assay [10], in assay [11], in assay [12] and in assay [14] was “inactive” in each case. The Potency result in assay [20], in [15] and in assay [16] was “inactive” throughout. The outcome in assay [4] and in assay [5] was inactive.
As for `OCCN1CCN(CCCN2c3ccccc3Sc3ccc(C(F)(F)F)cc32)CC1`, the Potency result in [1], in [2], in [6], in [7], in assay [18] and in assay [12] was “inactive” throughout. In addition, the Potency is 16.6 µM (active) and inactive in assay [3]; 20.9 µM (active) in assay [8]; 18.7 µM (active) in [9]; 2.09 µM (active) in assay [19]; 13.7 µM (active) in assay [10]; 21.5 µM (active) and 19.4 µM (active) in assay [14]. The Potency in assay [16] was 27.3 µM (active). Moreover, the outcome in assay [4] and in [5] was inactive.
Regarding `NC(CO)C(=O)NNCc1ccc(O)c(O)c1O` (centres undefined), the Potency result in [1], in assay [2], in [3], in [7], in assay [18] and in [8] was “inactive” throughout. Further, the Potency entry in assay [19], in assay [10], in assay [11], in assay [12], in assay [13] and in assay [14] was “inactive” throughout. The Potency entry in assay [20] and in [16] was “inactive” throughout. Also, the values for the Potency in assay [6] and in [9] were 13.1 µM (active) and 23.5 µM (active), respectively.
On to `NCCc1cnc[nH]1`, for which the Potency entry in assay [1], in [2], in assay [3], in [6], in assay [7] and in [8] was “inactive” in each case. Moreover, the Potency result in assay [9], in assay [19], in assay [10], in assay [11], in assay [12] and in assay [13] was “inactive” throughout. In addition, the Potency entry in [14], in [20], in assay [15] and in assay [16] was “inactive” throughout. Besides, the result in [4] and in assay [5] was inactive.
Regarding `CC1COc2c(N3CCN(C)CC3)c(F)cc3c(=O)c(C(=O)O)cn1c23` (centres undefined), the Potency entry in assay [1], in assay [2], in assay [3], in [7], in assay [17] and in [18] was “inactive” in each case. Further, the Potency result in [8], in assay [19], in assay [10], in [11], in [12] and in assay [13] was “inactive” each time. The Potency entry in [15] and in assay [16] was “inactive” each time.
